B1: PhoQ; a variant is named by its letters at X, in order, P23837 (parent)
chain: MKKLLRLFFPLSLRVRFLLATAAVVLVLSLAYGMVALIGYSVSFDKTTFRLLRGESNLFYTLAKWENNKLHVELPENIDKQSPTMTLIYDENGQLLWAQRDVPWLMKMIQPDWLKSNGFHEIEADVNDTSLLLSGDHSIQQQLQEVREDDDDAEMTHSVAVNVYPATSRMPKLTIVVVDTIPVELKSSYMVWSWFIYVLSANLLLVIPLLWVAAWWSLRPIEALAKEVRELEEHNRELLNPATTRELTSLVRNLNRLLKSERERYDKYRTTLTDLTHSLKTPLXXLQXXLRSLRSEKMSVSDAEPVMLEQISRISQQIGYYLHRASMRGGTLLSRELHPVAPLLDNLTSALNKVYQRKGVNISLDISPEISFVGEQNDFVEVMGNVLDNACKYCLEFVEISARQTDEHLYIVVEDDGPGIPLSKREVIFDRGQRVDTLRPGQGVGLAVAREITEQYEGKIVAGESMLGGARMEVIFGRQHSAPKDE

Whole data set: some 140,000 sequences, median “enrichment ratio after two sorts for PhoP signalling” near 0, cut for the highest 2% near 11. The entries come from a sample that favours the highest values as a whole. Where only a bound is given, the exact number is not on record here.

The variants in this assay derive from B1. The experiment in a line: enrichment ratio after two sorts for PhoP signalling (ratio (wild type AVST 3.29)); higher = more functional. Conditions: with PhoP (E. coli).
For SSPM, the enrichment ratio was found to be 0.954. As to SSTM, the enrichment ratio amounted to 21.4. Next, KYCV: not above 0.25; DMMP: not above 0.25; NRRM: not above 0.25.

As to YLRW, the enrichment ratio is not above 0.25. Take TKFH: the enrichment ratio was not above 0.25. Next, LSNL: not above 0.25. Next, EACR: not above 0.25; HEFW: not above 0.25; LKYV: not above 0.25. Next, SIMD: 4.7; PLTM: not above 0.25. Consider WLTM, for which the enrichment ratio was not above 0.25.

For SICS, the enrichment ratio stood at 16.9.

With SIAM, the enrichment ratio turned out to be 20.8. Take KYAM: the enrichment ratio was not above 0.25.

KSVM: the enrichment ratio was not above 0.25.

Take KYCS: the enrichment ratio was not above 0.25. With TSVM, the enrichment ratio is 3.12. Next, SSVM: 17.6; SICA: 8.12.

In the case of SLTM, the enrichment ratio is 12.5. Next, DEHQ: not above 0.25. On to SHVQ, for which the enrichment ratio was not above 0.25. KNSF: the enrichment ratio is not above 0.25.

On to EDWM, for which the enrichment ratio was not above 0.25.

On to PVLM, for which the enrichment ratio was not above 0.25.

Take KYCG: the enrichment ratio is not above 0.25.

Turning to WICG, the enrichment ratio is not above 0.25. Next, SICG: 22; SIGM: 9.86; VLTM: not above 0.25. As to FIGM, the enrichment ratio is not above 0.25. As to SIWM, the enrichment ratio was not above 0.25. For the variant FICM, the enrichment ratio turned out to be 12.9. Next, FICK: not above 0.25.

For LLTM, the enrichment ratio is not above 0.25.

As for TLTM, the enrichment ratio came out at 19. Turning to SICK, the enrichment ratio came to 14.6. As for NHYV, the enrichment ratio is not above 0.25. On to EHWN, for which the enrichment ratio was not above 0.25.

On to HWKG, for which the enrichment ratio was not above 0.25. Next, HYVN: not above 0.25. For FNKS, the enrichment ratio is not above 0.25.

For the variant WKFR, the enrichment ratio is not above 0.25. Next, VMIH: not above 0.25; FQCV: not above 0.25. For the variant SIRL, the enrichment ratio is not above 0.25. Regarding SITM, the enrichment ratio was found to be 22.9.

As to TTTM, the enrichment ratio worked out at 19.4. Next, SRTM: 1.44. With KYCM, the enrichment ratio is not above 0.25. Next, SICM: 14.4; WICM: not above 0.25; KYTM: not above 0.25.

On to GTTM, for which the enrichment ratio is 4.35. Next, KYCL: not above 0.25.

Regarding YTTM, the enrichment ratio was determined as 8.49. For SICL, the enrichment ratio came out at 11.3. Next, NSAY: not above 0.25; MERT: not above 0.25. As for IMPC, the enrichment ratio was not above 0.25.

Consider AHIW, for which the enrichment ratio is not above 0.25. In the case of YHGK, the enrichment ratio was not above 0.25.

In the case of MHLE, the enrichment ratio is not above 0.25. As for TWGP, the enrichment ratio is not above 0.25. Next, GSVG: not above 0.25; STTM: 14.3.

Consider SIPA, for which the enrichment ratio amounted to 0.817.

With SIPM, the enrichment ratio amounted to 19.8. Next, SICQ: 27.6. On to KYCQ, for which the enrichment ratio was not above 0.25.

Regarding QETM, the enrichment ratio was not above 0.25.

Turning to LTTM, the enrichment ratio is not above 0.25. Next, SIGQ: 10.4.

With KYPM, the enrichment ratio is not above 0.25. On to VWYY, for which the enrichment ratio was not above 0.25. Next, EDMQ: not above 0.25; VNHC: not above 0.25. In the case of AYRQ, the enrichment ratio was not above 0.25. Next, YGPP: not above 0.25. On to IQKL, for which the enrichment ratio was not above 0.25. In the case of GASY, the enrichment ratio was not above 0.25.

Turning to SPIT, the enrichment ratio is not above 0.25. As for AGYW, the enrichment ratio was not above 0.25. Next, STLH: 12.2; SSLH: 11.4; SRLH: not above 0.25. Next, KYLH: not above 0.25; SPLH: not above 0.25.

In the case of ITLH, the enrichment ratio is not above 0.25. On to LTLH, for which the enrichment ratio is not above 0.25.

Turning to ATLH, the enrichment ratio is 11.5. Turning to SELH, the enrichment ratio came to 19.4.

In the case of SYLH, the enrichment ratio was determined as 0.355. NSLH: the enrichment ratio is not above 0.25. Take KSLH: the enrichment ratio was not above 0.25.

In the case of ASPV, the enrichment ratio was 0.706. LLVM: the enrichment ratio was not above 0.25. Next, PRDH: not above 0.25; IQGR: not above 0.25; RVGK: not above 0.25. Next, TQAC: 4.85; VIMQ: not above 0.25; WTKP: not above 0.25. Take ENII: the enrichment ratio is not above 0.25. Next, TTLH: 19.7; GTLH: 8.02; YTLH: 0.617. As for MYEQ, the enrichment ratio was not above 0.25. Take YGLA: the enrichment ratio amounted to 12.8. Next, YGLS: 7.31; SILV: 2.22; QELV: not above 0.25. In the case of SLLV, the enrichment ratio amounted to 6.62. Next, TQLV: 26.3. Next, EQLV: not above 0.25. For YGLT, the enrichment ratio was 7.13. Next, SELV: 19.5; NQLV: not above 0.25.

For TELV, the enrichment ratio was 25.1.

As for NELV, the enrichment ratio amounted to 2.93. For the variant WPNN, the enrichment ratio was not above 0.25.

As to YKHG, the enrichment ratio was not above 0.25. Next, AFWQ: not above 0.25. In the case of GIFI, the enrichment ratio is not above 0.25.

As for TQRG, the enrichment ratio is not above 0.25. Next, LAFQ: 2.23. Turning to NEYD, the enrichment ratio was not above 0.25. Take EVIK: the enrichment ratio was not above 0.25.

With QFDL, the enrichment ratio was not above 0.25. Next, MRMI: not above 0.25. Turning to SINK, the enrichment ratio was found to be 1.25. RMYK: the enrichment ratio is not above 0.25.

Turning to TTLV, the enrichment ratio is 17.9. For the variant MILV, the enrichment ratio turned out to be 13. For LTLV, the enrichment ratio was determined as 1.55. Next, CTLV: 0.326; ATLV: 12.7; ITLV: 7.88.

On to MFLV, for which the enrichment ratio is not above 0.25. With FTLV, the enrichment ratio was found to be 10.2. Next, GTLV: 7.85; YTLV: 15.7. Next, MIHK: not above 0.25; YYLV: not above 0.25; FHSF: not above 0.25. Regarding HDGN, the enrichment ratio was not above 0.25. Next, TQVH: 8.69.

In the case of LPSI, the enrichment ratio is not above 0.25. For the variant ANRW, the enrichment ratio was not above 0.25.

As to MCHW, the enrichment ratio is not above 0.25.

(Values after a collection of fitness landscapes (doi:10.1126/science.1257360).)
